Shown are actives, neighbours in structure and some others; about 3.5% of the full set was active somewhere.
TEAD-YAP inh – TEAD-YAP interaction inhibition. HEK-TIYL cells, TEAD-Gal4/YAP UAS-luciferase luminescence. inhibition, % at 9.12 µM. AID 1259422. hit rate 1.4% among 640,000; in the data active means inhibition above about 32%;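 further: 0% = median of test compound wells and 100% = reference inhibitor wells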
FBW7 activator – activators of human E3 ligase FBW7; AlphaScreen FBW7–phospho-cyclin E peptide binding, activator screen; normalized activity (activation), % at 26.1 µM; hit rate 0.13% among 650,000; AID 1259310; in the data active means normalized activity above about 1.9%;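 further: purified mutant Fbw7 with reduced substrate affinity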
GPR151 ag – activates the human receptor GPR151; Q8TDV0; PathHunter beta-arrestin GPR151 cells, luminescence; activation, % at 11.2 µM; hit rate 1% among 650,000; AID 1508602; in the data active means activation above about 4.9%;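 further: 0% = median of compound wells and 100% = cells with positive control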
MITF primary – human MITF inhibition, primary screen. O75030. AlphaScreen MITF homodimerization, bead proximity signal. inhibition, % at 2.6 µM. hit rate 0.91% among 650,000. AID 1259374; in the data active means inhibition above about 50%;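 further: 0% = vehicle wells with protein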
Target sequence (O75030 whole entry, looked up): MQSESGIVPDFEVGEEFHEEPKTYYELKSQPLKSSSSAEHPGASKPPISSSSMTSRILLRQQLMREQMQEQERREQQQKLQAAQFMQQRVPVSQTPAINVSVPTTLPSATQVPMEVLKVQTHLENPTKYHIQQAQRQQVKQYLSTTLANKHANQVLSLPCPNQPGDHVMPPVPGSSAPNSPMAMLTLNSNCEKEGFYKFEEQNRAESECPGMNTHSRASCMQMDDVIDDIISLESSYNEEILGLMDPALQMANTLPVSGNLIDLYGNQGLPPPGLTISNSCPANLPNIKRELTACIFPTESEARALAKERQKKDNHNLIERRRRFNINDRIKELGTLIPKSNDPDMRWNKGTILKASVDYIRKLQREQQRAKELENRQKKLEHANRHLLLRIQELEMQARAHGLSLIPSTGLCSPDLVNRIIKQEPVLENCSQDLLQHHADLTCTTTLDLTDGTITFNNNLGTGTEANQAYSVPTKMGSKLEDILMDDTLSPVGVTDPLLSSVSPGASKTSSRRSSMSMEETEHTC
MITF inh conf – confirmation of human MITF inhibitors; shares compounds with MITF primary; AlphaScreen MITF homodimerization, biotin/His-MITF beads; inhibition, % at 2.6 µM; hit rate 16% among 4,700;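 active means inhibition above a cutoff derived from the DMSO control wells, cut at about 28% in these data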;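 further: 0% = MITF dimer wells with DMSO only; inhibitors lower the bead chemiluminescence by keeping MITF from dimerizing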
AS interf DR – counter-screen: compounds optically interfering with AlphaScreen; shares compounds with MITF primary; AlphaScreen optical interference counterscreen, cell-free; IC50, µM; hit rate 6% among 480; call rule not given here
AS interf ctr – AlphaScreen optical interference, counter-screen. shares compounds with MITF primary. LysRS AlphaScreen counterscreen, signal interference, triplicate. inhibition, % at 2.6 µM. hit rate 7.6% among 4,700. AID 1259376;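 active means inhibition above a cutoff derived from the DMSO control wells, cut at about 30% in these data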
Numbers without * were called inactive; . = no result given; ! = repeats disagree.

SMILES | TEAD-YAP inh | FBW7 activator | GPR151 ag | MITF primary | MITF inh conf | AS interf ctr | others
COc1ccc(-c2csc(N(C)C(=O)c3c(OC)cccc3OC)n2)cc1 | -9 | 0 | 2 | -17 | . | .
O=C(NCc1cccs1)C1CC12CCN(C(=O)Cc1ccc(-c3ccccc3)cc1)CC2 (centres undefined) | 8 | 0 | 1 | 12 | . | .
O=C(CNCc1ccc2c(c1)OCO2)Nc1ccccc1F | 1 | 0 | 0 | 64* | 4 | 16
CCC(C)NCCOc1cccc(Br)c1 (centres undefined) | -2 | 0 | -1 | 61* | 45* | -20 | AS interf DR=>6.5
CN(C)C(=O)N1CCN(S(=O)(=O)c2cccc([N+](=O)[O-])c2)CC1 | 13 | 0 | 0 | 77* | 30* | -6 | AS interf DR=>6.5
COc1ccc(OC)c(-n2cnc3cc(C(=O)NCc4ccco4)ccc32)c1 | -12 | 0 | 0 | 75* | 20 | 6
CC1CCC(N2CCN(Cc3cccc([N+](=O)[O-])c3)CC2)CC1 (centres undefined) | -6 | 0 | 0 | 60* | 2 | 0
C=CCn1c(SCC(=O)NCc2ccc3c(c2)OCO3)nc2scc(-c3ccccc3)c2c1=O | 2 | 0 | -1 | 57* | 12 | 9
COc1ccc(CCNC(N)=S)cc1OC | -6 | 0 | 0 | 63* | 6 | -1
COc1ccc(SCCC(=O)Nc2nc3ccccc3s2)cc1 | 0 | 1 | 1 | 8 | . | .
O=C1CCC(=O)N1CCC1=CCCCC1 | 14 | 0 | 1 | 4 | . | .
COCCN1C(=O)CC(CC(=O)N2CC3CCC2C3)(c2ccccc2C)C1=O (centres undefined) | 8 | 0 | -1 | 17 | . | .
C/C=C/c1ccc(OCCOCCNC(C)CC)c(OC)c1 (centres undefined) | 5 | 0 | 0 | 70* | 5 | 4
Cc1ccc(OCC(=O)Nc2ccc(-c3nc4ccccc4o3)cc2)cc1C | -9 | 0 | 1 | 5 | . | .
COc1cc(NC(=O)c2ccc3nc(Nc4ccc(-n5ccnc5)cc4)sc3c2)cc(OC)c1OC | 3 | 0 | 0 | 57* | 3 | 8
COC(=O)c1c(N)sc(C(=O)Nc2ccccc2OC)c1C | -36 | 1 | -1 | 10 | . | .
Cc1cc(=O)nc2c3ccccc3n(CC(=O)O)n12 | -4 | 0 | 1 | -1 | . | .
CCCCc1nc2ccccc2c(NC(=O)CNC2CCCCC2)c1CCC | 9 | 0 | -1 | 66* | 1 | 5
CC(=O)C(/C=N/NC(=O)c1ccccn1)=C(\C)O | 8 | -2 | 3 | 59* | 33* | 57*
OCCNc1ccnc(Nc2nccc3ccccc23)n1 | -8 | 0 | 0 | 71* | 5 | 37*
CCCC(C)C(=O)Nc1ccccc1C (centres undefined) | 2 | 1 | 0 | 51* | 1 | 9
N#C/C(=C/c1cc([N+](=O)[O-])ccc1Cl)C(N)=O | -4 | 0 | 0 | -3 | . | .
COc1ccccc1N1CCN(CC(=O)Nc2ccccc2Br)CC1 | -1 | 0 | 2 | -3 | . | .
O=C(c1cnc2ccccn12)N1CCCC1 | 0 | 0 | 2 | -22 | . | .
CCOC(=O)c1c(-c2ccc(C)c(C)c2)csc1NC(=O)CN1CCN(C)CC1 | 9 | 0 | 0 | 90* | -3 | 5
SMILES | TEAD-YAP inh | FBW7 activator | GPR151 ag | MITF primary | MITF inh conf | AS interf ctr | others
c1ccc(CN2CCC(NCc3cccnc3)CC2)cc1 | -11 | 0 | -1 | 70* | 6 | 11
CC(C(=O)Nc1ccc(C#N)cc1)N1CCN(S(=O)(=O)c2ccccc2F)CC1 (centres undefined) | -1 | 0 | 0 | 85* | 11 | 5
Cc1cc(C)n(CCNC2CCN(c3ccc(C(=O)NC(C)c4ccccc4)cc3)CC2)n1 (centres undefined) | 11 | 0 | -2 | 91* | 0 | -2
COCCNCCCOc1c(Cl)cc(C)cc1Br | 6 | 0 | 3 | 27 | . | .
COc1ccc(OC)c(NC2CCCCC2OC)c1 (centres undefined) | 21 | 0 | 0 | 82* | 16 | 24
COc1ccc(N(C(=O)/C=C/c2ccccc2)C2=CC3CCC(C2)N3C)cc1 (centres undefined) | -33 | 0 | -3 | 56* | 9 | 11
C=CCc1ccc(OCCOc2ccc(Cl)cc2-c2nc3sc4c(c3c(=O)[nH]2)CCCC4)c(OC)c1 | -3 | 0 | 1 | 1 | . | .
O=[N+]([O-])c1ccc(N2CCN(Cc3cccnc3)CC2)cc1 | 2 | 0 | 0 | 59* | 0 | -2
CCOC(=O)c1c(-c2ccc(OC)c(OC)c2)csc1NC(=O)CCN1CCN(C)CC1 | 5 | 0 | -1 | 81* | -5 | 3
CC1(C)CC(=O)C2=C(C1)N(c1cc(C(F)(F)F)ccc1Cl)C(N)=C(C#N)C2c1cccc([N+](=O)[O-])c1 (centres undefined) | 13 | 0 | 2 | 8 | . | .
C=CCN(CC=C)S(=O)(=O)c1ccc(C(=O)Nc2cccc3ccccc23)cc1 | 3 | 0 | 1 | -9 | . | .
Cc1ccc(OCCN2CCOCC2)cc1C | -8 | 0 | 1 | -18 | . | .
O=C(NCC1COc2ccccc2O1)C(=O)Nc1ccccn1 (centres undefined) | -16 | 0 | 1 | 7 | . | .
c1ccc2c(Nc3nc(NCc4nc5ccccc5[nH]4)c4ncn(-c5ccsc5)c4n3)nccc2c1 | 27 | 1 | 2 | 62* | -7 | 11
COc1ccc(C2C(C#N)=C(N)Oc3ccc4ccccc4c32)cc1OC (centres undefined) | -8 | 0 | 2 | -1 | . | .
CCN1CCN(CCNC(=O)CCCN2C(=S)NC(C)(C)CC2C)CC1 (centres undefined) | 8 | 0 | 1 | 71* | 5 | 6
Cc1ccccc1C(=O)Nc1c2c(nn1-c1ccc([N+](=O)[O-])cc1)CSC2 | -4 | 0 | 1 | 61* | 2 | 9
O=C(c1ccccc1)N1CCN(Cc2ccc3ccccc3c2)CC1 | 9 | 0 | -1 | 12 | . | .
CCN(CC)CC(=O)Nc1cccc(OC)c1 | -1 | 0 | 3 | 1 | . | .
Cc1ccc(CS(=O)Cc2ccc(C(=O)NC(C)c3ccccc3)o2)cc1 (centres undefined) | 4 | 0 | 2 | 10 | . | .
O=C(/C=C/c1ccco1)NCC(=O)N/N=C/c1ccc(C(=O)O)cc1 | 5 | 0 | 1 | 51* | 45* | -5 | AS interf DR=>6.5
C/C(=N/NC(=O)CNc1ccccc1C)c1ccc(F)cc1 | -3 | 0 | -1 | -6 | . | .
O=C(C1CCN(Cc2ccccc2)CC1)N1CCN(Cc2ccccc2)CC1 | 19 | 0 | -1 | 55* | 6 | 13
CCN1CCN(CC(=O)NCc2ccc(F)cc2)CC1 | 3 | 0 | 2 | 79* | 3 | 14
CSc1nnc(C)c2cnn(-c3ccc(C)cc3)c12 | 21 | 0 | 0 | -1 | . | .
OC1CCC(Nc2nc(NCc3ccccc3)c3ncn(-c4ccccc4)c3n2)CC1 (centres undefined) | -40 | 0 | 1 | -2 | . | .
